This note sets out measurements from PubChem BioAssay AID1508600 (Functional Genomics Laboratory (NCATS/FGL), 2020).

Screen size: about 53,000 sequences; about 3,700 (7%) were called active. The entries come from a sample that favours actives as a whole. Unmarked numbers belong to inactive results.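 Rule for the calls: active = gene knockdowns whose robust z-score for IL-1 alpha signal is at least 2 or at most -2, so actives lie on both sides; inactive = the rest.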

A short description of the assay: Components of the Cytosolic LPS Sensing Pathway: Gene Identification via Genome-wide siRNA Screen.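 Note: robust z of the log signal after scaling to non-targeting control siRNA wells of the plate.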 To be noted: RAW264.7 macrophages, IL-1a HTRF, actives lie on both sides, screened at 100 nM (by protocol), cells primed 5 h with Pam3CSK4 first. The essentials:
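Mouse macrophage line RAW264.7 is transfected with siRNA (100 nM final), grown 48h, primed with TLR ligand Pam3CSK4 5 h and given intracellular LipidA 24 h. IL-1a in supernatant is read by HTRF and viability by luminescence.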
Take “GGGAAGCAAAUCUAUACCCTT against Tnfrsf11a”: the z-score was -0.243. As for GGGACGUGUUAAAAAGGGCTT against Cldn5, the z-score was 0.0829. With GCAGAGACUCCAAAGCUCATT against Chd4 the figure was -2 (active); with GGGUAGAAUGACUUUGGCCTT against Cldn2, 1.19; with GCUGGAUCCAUCUAAUUGCTT against Klhl12, 0.0684. With CUUUAUGGGUCGUGGAGGATT against Hnrnpa3 the figure was -1.12; with CCAGCCAGACUGAAAAAGCTT against Stmnd1, -0.652. With CCUCUUAUUCAGAAUGUCCTT against Bnc2 the figure was 0.451; with GGCAAACAUUUCAAAUACATT against Tgm4, 2.12 (active); with GCACUGUUCUCAAAGUUAATT against Ddx3x, -0.248.

As to CGGGCAUGAUGAAUCGAUGTT against Ldhd, the z-score is 1.83. With GCUGCACUUGAAAUCCGAGTT against Atg2b the figure was 1.49. As for GGAACACGAAUCAUUUAUGTT against Eif4ebp2, the figure is 0.351. With GGCCAAGGAUCCAUCUGUATT against Magee1 the figure was 0.11. Consider GGGCAGCAAAGAAUUAACUTT against Ptpmt1, for which the z-score is -0.619. With GGUACCAUCCGGAAUACAATT against Zdhhc19 the figure was 3.95 (active); with “CCAGCUAAACUCUGUAAAATT against Zfp639”, -0.113; with GCUAGUAUUCUAAGAUCUUTT against Mpp6, 2.25 (active). As for GCUGUAUGGCUAAGCAGUGTT against Olfr113, the figure is -0.42.

For GGAAAACUACUGGAACUGGTT against Irgm1, the z-score is 0.415. As for GCACCAUUCUAGGAGUCAUTT against Lonp2, the figure is -0.504; as for CCAAGUGGUACGACCAUGATT against Gcnt3, 1.3; as for GCAUACCGGAUAAACUGAATT against Apoc1, -0.916.

As for GGGCGAAAACCAUUCAAAUTT against Zfp112, the z-score is 3.38 (active).

With GGAGGAUCUAUACCACGGUTT against Npffr2, the z-score is 0.565. As for GGGUAUCUGAUUUAUAAGCTT against Mageh1, the figure is -0.371; as for GGUGUUGUAAAAUUCCUCATT against Ncoa7, -2.08 (active). As for GCCACUAAAUCCUGUUUCCTT against Ydjc, the figure is -0.0858; as for GCCCAACGUGGUGUACAUUTT against Gask1b, 4.04 (active); as for GGUGGUGAUAAGCUUCCUCTT against Olfr1417, -1.87. As for GCUAUUGACAUAAUGAGGCTT against Nfe2l3, the figure is -1.41. Take GGAGCACAGUUUUGGUGCUTT against Olfr576: the z-score was 1.82. As for GCUCAAAAAACCGAAAUGATT against Cd274, the figure is -1.03. On to GGCUGUGACUCUGGAUUUGTT against Bdh1, for which the z-score was -0.985. With GGGAAUUCUCCUGUUUGCUTT against Plp2 the figure was -2.22 (active). Turning to GAGGUUUGGCAGAAGUGCATT against Npff, the z-score was -1.95. GCUAGCUGUUGUAAAAGAATT against Gm4841: the z-score is -0.507. As for CCUACUGGAAAAGAUAAUUTT against Stfa1, the z-score is 1.82. As for GACCUUGGUUAUUCUACAGTT against Olfr1087, the z-score was -1.14. Turning to GCCUUUUAGCUGUUCAGGATT against Nlrc5, the z-score was 1.83. With GGUUCUUCAGGCCACUGAUTT against Dnaaf2 the figure was 0.982; with “GGUCUGAGCUUCCAAUAACTT against Reep5”, 0.183; with GGUAUAAAGAACUCUGUCATT against Cep78, -2.49 (active). As for “GGUACUGCUAUGAGAAACUTT against Adam22”, the figure is 0.224; as for CGAACACUCGUUAAAGAAATT against Krt23, 0.247. With GGUUCUGUCUUUUACUUUCTT against Olfr1496 the figure was 0.232; with GGGUUUAUGUUGCCGACUCTT against Setd7, 2.04 (active). As to GGACAACCGAAGUUUUAAUTT against E130308A19Rik, the z-score is 0.0435. As for GGUGGAGACAGAAAUCCAATT against Amot, the figure is 0.23. With CGAGCUUGCUAUCGGGAAGTT against Defb7 the figure was -0.902; with CCUCGAUAGGUUAGUGACATT against Fdxacb1, -0.731; with GGUCCAGAUCCACCAGAUUTT against Banp, 1.11. As for GGAACAAGUACAUACUUAUTT against Frs2, the figure is 2.09 (active); as for GGCCUGGAUGGAAAUUUGCTT against Fabp4, -0.851. With CCGAUUUUGUGGCCUCAUGTT against Emg1, the z-score was -0.578. With GGGACAUAUCUGAAGCAAGTT against Rps26 the figure was 0.896; with GCUUCGAGAGUCAACUAUGTT against Mecom, 0.232; with CCACGGGAGACAAGAUUCUTT against Hmbs, 3.18 (active). Regarding GGCAUCUCCUCGAAUUUAUTT against Theg, the z-score was -0.737. With CGCAAGUAUUUCCACCAUATT against Clk4 the figure was -0.41; with GGUGAUGGUGUAAAAUACATT against Dab2, 4.98 (active); with GCAAGACUCUACACAUCACTT against Nox4, 0.0384.

With GUAACUCGCUUCUUGGUGGTT against Slc22a15, the z-score was 0.464. As for GGGAACUUUCCUCAAGUCUTT against Phactr3, the figure is 0.107; as for GGAUGAUUCAUUCAGUGAUTT against Adcy9, 0.918. With GGCCUAAACACGGUUUUCATT against Ppm1n the figure was 3.72 (active); with GCAGUAAAAUGACAUUUGGTT against Dennd6b, 0.694; with “GGCUGUUACAAGAACGUAGTT against 5031434C07Rik”, -1.99. As for GGAACUUAAGACUUUCAAGTT against Abcf2, the figure is 0.904. As to CGAUGGUCGAAGGAUUGUCTT against Tnfsf4, the z-score is -0.837. With CCUAGAAGCUAAUUACCAATT against Saa4 the figure was -0.946; with CCCUCAAAGACCUGUACAUTT against Gm266, 2.78 (active).

On to CCCACCUUACAUAUAUUGATT against Srr, for which the z-score was 0.25. As for GCCAACCAUCAGUUUAUACTT against Mboat1, the figure is -0.31.

For CCAAUCGUAAUGACAAUUCTT against Myo1d, the z-score was -0.857.

In the case of UACUCGUGGUGUUUGCAAGTT against Olfr1154, the z-score is 0.873. As for GGGCAUGCUGCUUAUUGUGTT against Slc5a4b, the figure is -0.8.

Take GCCAAGGUGCAGAUAAGGUTT against Rhox7a: the z-score is 2.6 (active). As for “GCAGACAAUAUCUCUGAAUTT against Olfr459”, the z-score is -0.942. As for GGCAGAAGAACUUUUCCAGTT against Capsl, the figure is 0.874; as for GGGAAAAGUAUCCUCUGUUTT against Olfr877, -0.968. Consider GGAUUAUGUAGAGGCCCAATT against Gngt2, for which the z-score is -2.63 (active). As for GGUGCCAACCUCAAUUCAUTT against Hnf4a, the figure is 1.9. With GGAAGAAAGUGAAGAAGAGTT against Cdr1os, the z-score is -0.387. As for CCCAUUCUGUAUAUAGUGCTT against Adam6a, the figure is -0.0363; as for GCCACACACCUUCUAUAAUTT against Ptprs, -0.62.

With GCUCCUAUGGCAACAUCGUTT against Olfr303, the z-score is 2.11 (active). As for GGUCAAGAUCCGAAGCUACTT against Cntn2, the figure is -0.749. With GGCAUUAAUAUGUCUGACUTT against Tada1 the figure was -0.0627; with CCUUCCUUACCUACGUGAGTT against Nup88, 1.71; with GGCCAUUCUGGAAACUCCATT against Foxp4, -0.0644. With CGACCUAUUAGAGAGCAACTT against Zfp248 the figure was 2.58 (active); with GGCCCUAAUAGCAACAGGATT against Ubqln2, -1.31; with GCAUAGCAAUGAAAAUCUATT against Lrit2, 1.06. GCUUUCUUAGCAUUAAAUCTT against Zkscan3: the z-score was -0.274. For the sequence GCAAAUUCACCGGAAAAUGTT against Sorbs3, the z-score is 1.04.

Take GCCUUUGAUAAAAGUCCGGTT against Saxo2: the z-score is -0.93. As to GGUUUUUCUUCUGCUGGUGTT against Olfr1256, the z-score was 1.64. As for GGACACAGACCUUUGUUAATT against Lpar6, the figure is -0.0566; as for GGUAGAGCUAAGUAAAGAGTT against Pwp1, -0.977; as for GCUAUCUAGAGCCAAGAGCTT against Bahcc1, 2.27 (active). With GGAAAAAGAGGCCAAAAAGTT against Arid4a the figure was -0.221; with GGAAUAAUCCCAGUUCUCUTT against Tmem101, -1.04; with GGUGAAAUUCUGAAUGAAATT against Gatb, -0.0515. With GGAUGAAGAUGGAGAUCUUTT against Tfg the figure was 2.14 (active); with GGAUGUCUCAAAGUAAGAATT against Cd55b, -0.124. Consider GGAUGAUCACAAAGGUAUATT against 4632404H12Rik, for which the z-score is 0.0665.
